From PubChem BioAssay (EPA / NIEHS)
Where “and” joins values, the source holds several entries; their conditions need not be identical. Equal values may be shown once. Inconclusive results are not listed. Some structures have more than one record in an assay (separate samples or runs), and their calls can disagree. Calls of active or inactive are those of the source. The calls were made as follows, unless noted: active = hit-call score of the fitted dose curve at least 0.9, where 1 is the maximum; inconclusive = response in the unintended direction; inactive = score below 0.9.

Tests used:
[1] = BSK_4H_Eotaxin3: BioMAP Diversity Plus: 4H Assay for Eotaxin 3 Biomarker Activity (AID 2283000; active = hit-call score of the fitted dose curve at least 0.9, where 1 is the maximum; inactive = score below 0.9); settings: primary human endothelial cells (HUVEC); actives raise or lower the signal
In short: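 Chemicals were added to human umbilical vein endothelium cultures, and Eotaxin-3 was quantified by ELISA at 24 h. Values were derived by bidirectional fitting with DMSO serving as negative control and activity baseline.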

[2] = target: human Peroxisome Proliferator-activated Receptor alpha (PPARa), PPARA (gene 5465) (UniProt Q07869); assay: ATG_PPARa_TRANS: Attagene TRANS-FACTORIAL HepG2 Assay for human Peroxisome Proliferator-activated Receptor alpha (PPARa) (AID 2283001);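 as to AC50: potency for gain of reporter signal over DMSO so agonist or activator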
Chain of human Peroxisome Proliferator-activated Receptor alpha (PPARa), PPARA (gene 5465) (Q07869 whole entry, looked up, the tested form may be a part): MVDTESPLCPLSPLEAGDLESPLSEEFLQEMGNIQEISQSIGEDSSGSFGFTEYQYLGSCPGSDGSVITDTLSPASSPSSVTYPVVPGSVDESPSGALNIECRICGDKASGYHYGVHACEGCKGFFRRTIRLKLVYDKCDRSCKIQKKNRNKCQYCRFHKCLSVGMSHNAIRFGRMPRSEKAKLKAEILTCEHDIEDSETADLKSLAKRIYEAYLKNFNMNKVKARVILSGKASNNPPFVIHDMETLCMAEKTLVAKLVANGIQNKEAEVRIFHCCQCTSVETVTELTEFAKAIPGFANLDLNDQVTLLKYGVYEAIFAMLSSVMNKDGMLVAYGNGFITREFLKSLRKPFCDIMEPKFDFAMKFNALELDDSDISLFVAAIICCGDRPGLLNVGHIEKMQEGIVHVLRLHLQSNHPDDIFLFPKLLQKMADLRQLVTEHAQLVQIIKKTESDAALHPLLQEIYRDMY
In short: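 Read-out is fluorescence of reporter cDNA fragments resolved by capillary electrophoresis after RT-PCR. Human HepG2 liver cells carried transfected PPARa-Gal4 chimera and GAL4-UAS reporter units, treated 24 h; activity scored as increase over DMSO.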

[3] = read-out: Intercellular Adhesion Molecule 1 (ICAM1), ICAM1 (gene 3383); assay: BSK_3C_ICAM1: BioMAP Diversity Plus: 3C Assay for Intercellular Adhesion Molecule 1 (ICAM1) Biomarker Activity (AID 2283003; active = hit-call score of the fitted dose curve at least 0.9, where 1 is the maximum; inactive = score below 0.9); settings: primary human endothelial cells (HUVEC); actives raise or lower the signal
In short: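 ICAM-1 levels measured by ELISA after HUVEC cultures in the 3C system had been dosed for 24 h. Gain or loss of signal relative to DMSO was fitted in both directions.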

[4] = BSK_3C_Proliferation: Cell Proliferation Assessment in the BioMAP Diversity Plus: 3C Assay (AID 2283006; active = hit-call score of the fitted dose curve at least 0.9, where 1 is the maximum; inactive = score below 0.9;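 as to AC50: potency may reflect either rise or fall in cell number versus DMSO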); settings: primary human endothelial cells (HUVEC)
In short: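 Read-out is total protein by SRB absorbance at 560 nm, taken as a proxy for relative cell number. Primary human umbilical vein endothelium cultured below confluence was dosed for 48 h, TCA-fixed and SRB-stained; curves were fitted bidirectionally versus DMSO.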

[5] = target: Peroxisome proliferator-activated receptor gamma (Homo sapiens) (UniProt P37231); assay: ATG_PPARg_TRANS: Attagene TRANS-FACTORIAL HepG2 Assay for human Peroxisome Proliferator-activated Receptor-gamma (PPARg) (AID 2283007)
In short: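 Twenty-four hours after chemical dosing of transiently transfected HepG2 cells, isolated RNA was converted to cDNA, reporter sequences amplified and 6-FAM-labelled, then HpaI-digested and analysed by capillary electrophoresis. Signal increase against DMSO was fitted.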

[6] = target: Nuclear receptor subfamily 1 group I member 2 (Homo sapiens) (UniProt O75469); assay: ATG_PXR_TRANS: Attagene TRANS-FACTORIAL HepG2 Assay for human Pregnane X Receptor (PXR) (AID 2283008)
Chain of Nuclear receptor subfamily 1 group I member 2 (Homo sapiens) (O75469 whole entry, looked up, the tested form may be a part): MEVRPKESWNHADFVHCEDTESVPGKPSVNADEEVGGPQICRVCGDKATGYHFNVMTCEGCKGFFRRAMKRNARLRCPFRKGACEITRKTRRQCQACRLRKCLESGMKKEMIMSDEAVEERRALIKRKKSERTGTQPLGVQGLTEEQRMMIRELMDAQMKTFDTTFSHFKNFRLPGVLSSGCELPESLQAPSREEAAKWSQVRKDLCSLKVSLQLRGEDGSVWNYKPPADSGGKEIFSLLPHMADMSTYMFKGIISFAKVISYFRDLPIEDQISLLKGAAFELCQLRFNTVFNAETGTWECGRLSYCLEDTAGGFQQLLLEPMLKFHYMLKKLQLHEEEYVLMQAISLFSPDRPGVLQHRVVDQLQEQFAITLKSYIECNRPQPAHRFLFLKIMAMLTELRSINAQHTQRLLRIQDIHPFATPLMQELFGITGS
In short: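 HepG2 cells transiently transfected with GAL4-UAS reporter units and PXR-Gal4 chimera, exposed 24 h. Reporter mRNA quantified by RT-PCR, fluorescent labelling, HpaI digestion and capillary electrophoresis; gain of signal vs DMSO.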

[7] = target: human Retinoic Acid Receptor gamma (RARg), RARG (gene 5916) (UniProt P13631); assay: ATG_RARg_TRANS: Attagene TRANS-FACTORIAL HepG2 Assay for human Retinoic Acid Receptor gamma (RARg) (AID 2283009)
Chain of human Retinoic Acid Receptor gamma (RARg), RARG (gene 5916) (P13631 whole entry, looked up): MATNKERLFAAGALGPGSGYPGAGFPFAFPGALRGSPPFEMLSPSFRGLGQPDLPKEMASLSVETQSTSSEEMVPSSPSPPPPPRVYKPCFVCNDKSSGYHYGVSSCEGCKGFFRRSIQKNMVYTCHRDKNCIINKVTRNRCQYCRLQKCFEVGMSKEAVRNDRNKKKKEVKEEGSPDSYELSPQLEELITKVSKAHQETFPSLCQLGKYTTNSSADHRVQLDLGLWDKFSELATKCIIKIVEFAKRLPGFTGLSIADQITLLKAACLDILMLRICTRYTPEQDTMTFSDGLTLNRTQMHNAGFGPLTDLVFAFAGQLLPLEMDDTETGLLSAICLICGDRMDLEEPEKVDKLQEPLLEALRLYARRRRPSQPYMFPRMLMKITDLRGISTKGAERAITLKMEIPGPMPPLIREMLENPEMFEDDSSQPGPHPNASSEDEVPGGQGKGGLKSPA
In short: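 Transient transfection of HepG2 with multi-reporter constructs, then 24 h chemical treatment. Total RNA isolated, reverse-transcribed, PCR-amplified, fluorescently labelled and resolved by capillary electrophoresis; activity scored as mRNA induction versus DMSO.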

[8] = target: human RAR-related Orphan Receptor gamma (RORg), RORC (gene 6097) (UniProt P51449); assay: ATG_RORg_TRANS: Attagene TRANS-FACTORIAL HepG2 Assay for human RAR-related Orphan Receptor gamma (RORg) (AID 2283011)
Chain of human RAR-related Orphan Receptor gamma (RORg), RORC (gene 6097) (P51449 whole entry, looked up, the tested form may be a part): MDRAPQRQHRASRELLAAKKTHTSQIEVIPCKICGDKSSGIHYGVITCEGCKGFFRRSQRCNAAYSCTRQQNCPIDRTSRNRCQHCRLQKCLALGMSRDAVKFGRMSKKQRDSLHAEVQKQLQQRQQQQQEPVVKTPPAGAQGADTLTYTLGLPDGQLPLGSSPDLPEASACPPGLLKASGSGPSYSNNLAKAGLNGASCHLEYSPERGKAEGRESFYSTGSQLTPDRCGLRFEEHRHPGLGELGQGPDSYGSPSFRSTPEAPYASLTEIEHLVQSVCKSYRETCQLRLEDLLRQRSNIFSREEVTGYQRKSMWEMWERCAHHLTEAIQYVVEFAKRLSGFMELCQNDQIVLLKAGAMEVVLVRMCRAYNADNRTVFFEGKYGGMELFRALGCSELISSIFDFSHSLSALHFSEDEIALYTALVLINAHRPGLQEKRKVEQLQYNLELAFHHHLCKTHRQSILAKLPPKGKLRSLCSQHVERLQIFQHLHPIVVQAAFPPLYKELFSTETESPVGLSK
In short: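 First, HepG2 liver cells were transfected with GAL4-UAS-driven reporter constructs and the RORg-Gal4 fusion. Next, they were treated with chemical for 24 h. Finally, reporter mRNA was quantified by RT-PCR and capillary electrophoresis, with upward activity fitted against DMSO.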

[9] = target: human Retinoid X Receptor beta (RXRb), RXRB (gene 6257) (UniProt P28702); assay: ATG_RXRb_TRANS: Attagene TRANS-FACTORIAL HepG2 Assay for human Retinoid X Receptor beta (RXRb) (AID 2283013)
Chain of human Retinoid X Receptor beta (RXRb), RXRB (gene 6257) (P28702 whole entry, looked up, the tested form may be a part): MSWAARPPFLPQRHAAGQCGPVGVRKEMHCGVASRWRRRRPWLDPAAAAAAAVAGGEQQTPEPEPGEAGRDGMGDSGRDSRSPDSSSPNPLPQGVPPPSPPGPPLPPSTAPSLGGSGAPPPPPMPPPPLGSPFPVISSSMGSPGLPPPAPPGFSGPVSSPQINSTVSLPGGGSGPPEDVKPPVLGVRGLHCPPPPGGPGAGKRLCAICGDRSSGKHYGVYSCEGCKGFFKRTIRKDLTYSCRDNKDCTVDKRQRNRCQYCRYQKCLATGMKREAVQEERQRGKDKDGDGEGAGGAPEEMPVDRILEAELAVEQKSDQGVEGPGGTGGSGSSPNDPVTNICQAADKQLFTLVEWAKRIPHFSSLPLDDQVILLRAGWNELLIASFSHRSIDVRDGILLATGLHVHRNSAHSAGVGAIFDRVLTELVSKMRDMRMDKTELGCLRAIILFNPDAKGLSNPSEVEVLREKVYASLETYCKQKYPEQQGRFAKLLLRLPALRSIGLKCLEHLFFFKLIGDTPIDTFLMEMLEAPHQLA
In short: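 Transfect HepG2 with GAL4-UAS multi-reporter constructs (chimeric NR-Gal4, TRANS format); dose compound 24 h; isolate RNA, RT-PCR, FAM primer extension, HpaI digest; quantify by capillary electrophoresis; positive direction vs DMSO.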

[10] = read-out: Interleukin-1 alpha (IL1a), IL1A (gene 3552); assay: BSK_BE3C_IL1a: BioMAP Diversity Plus: BE3C Assay for Interleukin-1 alpha (IL1a) Biomarker Activity (AID 2283016; active = hit-call score of the fitted dose curve at least 0.9, where 1 is the maximum; inactive = score below 0.9); settings: primary human bronchial epithelial cells; actives raise or lower the signal
In short: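 BE3C primary human bronchial epithelium; cpd 24 h; IL-1a by ELISA; bidirectional fit vs DMSO; parallel SRB (0.1% SRB, 10% TCA fix, 560 nm) for cytotoxicity.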

[11] = read-out: Monocyte Chemoattractant Protein-1 (MCP1), CCL2 (gene 6347); assay: BSK_3C_MCP1: BioMAP Diversity Plus: 3C Assay for Monocyte Chemoattractant Protein-1 (MCP1) Biomarker Activity (AID 2283017; active = hit-call score of the fitted dose curve at least 0.9, where 1 is the maximum; inactive = score below 0.9); settings: primary human endothelial cells (HUVEC); actives raise or lower the signal
In short: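 ELISA read-out of MCP-1 from human umbilical vein endothelial cell cultures harvested 24 h post-dosing. Gain or loss of signal was fitted relative to DMSO.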

[12] = target: human Peroxisome Proliferator-activated Receptor delta (PPARd), PPARD (gene 5467) (UniProt Q03181); assay: ATG_PPARd_TRANS: Attagene TRANS-FACTORIAL HepG2 Assay for human Peroxisome Proliferator-activated Receptor delta (PPARd) (AID 2283002)
Chain of human Peroxisome Proliferator-activated Receptor delta (PPARd), PPARD (gene 5467) (Q03181 whole entry, looked up, the tested form may be a part): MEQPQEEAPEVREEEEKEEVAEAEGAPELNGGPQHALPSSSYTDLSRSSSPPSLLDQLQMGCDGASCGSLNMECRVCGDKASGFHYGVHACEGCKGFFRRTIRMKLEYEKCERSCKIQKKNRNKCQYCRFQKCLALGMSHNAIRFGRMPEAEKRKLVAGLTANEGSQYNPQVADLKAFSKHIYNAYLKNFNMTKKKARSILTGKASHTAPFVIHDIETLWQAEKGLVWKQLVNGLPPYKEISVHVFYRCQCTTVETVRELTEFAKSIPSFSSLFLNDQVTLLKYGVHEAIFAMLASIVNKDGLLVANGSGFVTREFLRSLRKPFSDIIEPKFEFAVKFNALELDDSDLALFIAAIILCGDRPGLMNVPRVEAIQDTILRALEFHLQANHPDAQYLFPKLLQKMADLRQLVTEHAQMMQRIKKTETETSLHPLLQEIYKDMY
In short: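 Read-out is induced reporter mRNA, quantified by RT-PCR with fluorescent labelling and capillary electrophoresis after 24 h dosing. Cells are HepG2 transiently carrying multiple GAL4-UAS reporter units driven by exogenous NR-GAL4 chimeras; DMSO serves as baseline.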

[13] = target: human Retinoic Acid Receptor beta (RARb), RARB (gene 5915) (UniProt P10826); assay: ATG_RARb_TRANS: Attagene TRANS-FACTORIAL HepG2 Assay for human Retinoic Acid Receptor beta (AID 2283004)
In short: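 Transient transfection of HepG2 with multiple reporter units → chemical dosing, 24 h → total RNA isolation → RT with oligo(dT) → reporter-specific PCR, 6-FAM primer extension, HpaI digest → capillary electrophoresis. Positive direction vs DMSO control.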

[14] = target: Retinoic acid receptor alpha (Homo sapiens) (UniProt P10276); assay: ATG_RARa_TRANS: Attagene TRANS-FACTORIAL HepG2 Assay for human Retinoic Acid Receptor alpha (RARa) (AID 2283005)
Chain of Retinoic acid receptor alpha (Homo sapiens) (P10276 whole entry, looked up, the tested form may be a part): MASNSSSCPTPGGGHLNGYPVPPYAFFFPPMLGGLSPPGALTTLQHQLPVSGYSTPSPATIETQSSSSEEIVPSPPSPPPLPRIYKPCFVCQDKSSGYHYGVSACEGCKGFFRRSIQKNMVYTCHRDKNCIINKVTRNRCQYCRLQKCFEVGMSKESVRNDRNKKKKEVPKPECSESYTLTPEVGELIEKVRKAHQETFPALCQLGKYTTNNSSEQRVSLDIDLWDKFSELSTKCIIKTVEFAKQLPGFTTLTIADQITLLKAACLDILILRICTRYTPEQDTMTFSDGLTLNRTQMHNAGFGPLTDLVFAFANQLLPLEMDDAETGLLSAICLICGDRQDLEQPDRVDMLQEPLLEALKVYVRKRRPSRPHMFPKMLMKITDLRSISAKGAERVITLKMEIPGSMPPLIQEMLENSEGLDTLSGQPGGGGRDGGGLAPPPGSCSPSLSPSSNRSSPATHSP
In short: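 Reporter transcripts, measured by RT-PCR with fluorescent labeling and capillary electrophoresis after 24 h dosing, reflect activity of an exogenous human RARa–GAL4 fusion in transiently transfected HepG2. Fitted for increase relative to DMSO.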

[15] = target: human Thyroid Receptor alpha (THRa1), THRA (gene 7067) (UniProt P10827); assay: ATG_THRa1_TRANS: Attagene TRANS-FACTORIAL HepG2 Assay for human Thyroid Receptor alpha (THRa1) (AID 2283014)
Chain of human Thyroid Receptor alpha (THRa1), THRA (gene 7067) (P10827 whole entry, looked up, the tested form may be a part): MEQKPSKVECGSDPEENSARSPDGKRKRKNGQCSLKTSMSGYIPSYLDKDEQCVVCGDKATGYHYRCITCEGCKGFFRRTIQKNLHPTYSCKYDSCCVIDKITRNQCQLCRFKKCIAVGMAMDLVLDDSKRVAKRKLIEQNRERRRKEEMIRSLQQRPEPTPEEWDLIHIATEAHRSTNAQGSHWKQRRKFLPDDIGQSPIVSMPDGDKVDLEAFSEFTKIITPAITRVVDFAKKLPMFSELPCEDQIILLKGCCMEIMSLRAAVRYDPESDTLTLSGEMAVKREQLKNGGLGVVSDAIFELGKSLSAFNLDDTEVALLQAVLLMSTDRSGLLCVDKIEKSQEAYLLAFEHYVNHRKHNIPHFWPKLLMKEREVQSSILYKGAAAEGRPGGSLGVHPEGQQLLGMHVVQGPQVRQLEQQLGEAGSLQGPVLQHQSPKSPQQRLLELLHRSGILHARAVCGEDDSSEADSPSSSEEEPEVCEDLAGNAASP
In short: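 Reporter transcript induction, read by capillary electrophoresis of 6-FAM-labelled RT-PCR products, reflects activity of a transfected THRa1-Gal4 fusion in HepG2 liver cells. Cells were dosed for 24 h; activity was fitted in the positive direction against DMSO.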

[16] = target: Retinoic acid receptor RXR-alpha (Homo sapiens) (UniProt P19793); assay: ATG_RXRa_TRANS: Attagene TRANS-FACTORIAL HepG2 Assay for human Retinoid X Receptor alpha (RXRa) (AID 2283012)
Chain of Retinoic acid receptor RXR-alpha (Homo sapiens) (P19793 whole entry, looked up, the tested form may be a part): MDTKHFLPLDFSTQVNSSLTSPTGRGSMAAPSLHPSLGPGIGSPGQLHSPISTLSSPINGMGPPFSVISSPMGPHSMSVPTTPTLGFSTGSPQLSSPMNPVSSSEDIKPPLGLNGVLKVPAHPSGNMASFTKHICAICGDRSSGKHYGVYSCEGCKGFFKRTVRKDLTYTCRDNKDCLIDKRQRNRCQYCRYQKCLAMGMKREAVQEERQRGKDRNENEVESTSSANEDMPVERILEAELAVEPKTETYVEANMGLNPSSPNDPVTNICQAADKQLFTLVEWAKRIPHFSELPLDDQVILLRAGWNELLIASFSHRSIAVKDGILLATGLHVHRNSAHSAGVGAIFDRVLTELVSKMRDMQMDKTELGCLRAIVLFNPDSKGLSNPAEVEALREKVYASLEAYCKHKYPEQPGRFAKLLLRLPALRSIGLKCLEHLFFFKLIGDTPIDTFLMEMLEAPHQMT
In short: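 Transient transfection of human HepG2 with multiple GAL4-UAS reporter constructs; 24 h compound exposure; total RNA isolated, reverse-transcribed, PCR-amplified, 6-FAM labelled, HpaI-cut, resolved by capillary electrophoresis. Positive-direction fit versus DMSO.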

[17] = read-out: E-selectin (Homo sapiens) (UniProt P16581); assay: BSK_3C_Eselectin: BioMAP Diversity Plus: 3C Assay for Eselectin Biomarker Activity (AID 2283015; active = hit-call score of the fitted dose curve at least 0.9, where 1 is the maximum; inactive = score below 0.9); settings: primary human endothelial cells (HUVEC); actives raise or lower the signal
In short: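 ELISA read-out of E-selectin on endothelial monolayers after 24 h chemical treatment. Human umbilical vein primary cells served as the system, with DMSO defining baseline activity for bidirectional fitting.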

[18] = read-out: Monocyte Chemoattractant Protein-1 (MCP1), CCL2 (gene 6347); assay: BSK_4H_MCP1: BioMAP Diversity Plus: 4H Assay for Monocyte Chemoattractant Protein-1 (MCP1) Biomarker Activity (AID 2283018; active = hit-call score of the fitted dose curve at least 0.9, where 1 is the maximum; inactive = score below 0.9); settings: primary human endothelial cells (HUVEC); actives raise or lower the signal
In short: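 ELISA read-out of MCP-1 from human vascular endothelial primary cells taken at 24 hours after compound exposure. Activity was fitted in both directions relative to DMSO, which served as negative control.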

[19] = target: human RAR-related Orphan Receptor beta (RORb), RORB (gene 6096) (UniProt Q92753); assay: ATG_RORb_TRANS: Attagene TRANS-FACTORIAL HepG2 Assay for human RAR-related Orphan Receptor beta (RORb) (AID 2283010)
In short: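 Readout is reporter-gene mRNA induction, detected as fluorescence after RT-PCR and capillary electrophoresis, fitted for gain of signal against DMSO controls. Transiently transfected HepG2 liver cells carrying GAL4-UAS reporter constructs were treated for 24 hours.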

Measured: AC50

Chain of E-selectin (Homo sapiens) (P16581 whole entry, looked up): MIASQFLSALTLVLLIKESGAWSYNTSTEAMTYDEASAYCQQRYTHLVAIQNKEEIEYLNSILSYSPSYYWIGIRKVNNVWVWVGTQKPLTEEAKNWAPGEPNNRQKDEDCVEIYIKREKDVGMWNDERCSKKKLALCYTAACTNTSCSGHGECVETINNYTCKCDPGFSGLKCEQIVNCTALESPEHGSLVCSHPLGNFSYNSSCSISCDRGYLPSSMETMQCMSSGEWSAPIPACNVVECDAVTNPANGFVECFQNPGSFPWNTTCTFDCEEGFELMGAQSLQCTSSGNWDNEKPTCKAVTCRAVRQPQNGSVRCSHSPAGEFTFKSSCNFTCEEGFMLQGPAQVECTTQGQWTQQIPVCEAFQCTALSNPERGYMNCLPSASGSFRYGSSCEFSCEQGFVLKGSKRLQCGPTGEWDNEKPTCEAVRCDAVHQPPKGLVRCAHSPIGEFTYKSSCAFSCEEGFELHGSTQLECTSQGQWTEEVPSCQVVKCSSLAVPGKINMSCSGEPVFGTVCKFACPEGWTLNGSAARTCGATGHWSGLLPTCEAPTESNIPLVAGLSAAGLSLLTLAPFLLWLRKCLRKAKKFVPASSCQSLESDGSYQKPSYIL

O=C(Cl)c1c(Cl)c(Cl)c(C(=O)Cl)c(Cl)c1Cl
inactive: [1] | [2] | [3] | [4] | [5] | [6] | [7] | [8] | [10] | [11]
active: [9] 100 µM

CCNc1nc(NC(C)(C)C)nc(OC)n1
active: [6] 3.89 µM
not listed: [2] | [5] | [8] | [16] | [17] | [18] | [19]
inactive: all other assays above

C=CC(=O)OCCCCCCOC(=O)C=C
active: [1] 12.4 µM | [3] 29.3 µM | [4] 8.97 µM | [5] 6.09 µM | [6] 26.5 µM | [17] 6.59 µM | [10] 10 µM | [11] 20 µM
inactive: [2] | [12] | [16] | [9] | [15]

Oc1ccccc1Cc1ccccc1O
active: [4] 7.87 µM and 20 µM | [5] 61.1 µM | [11] 1.72 µM | [18] 4.2 µM and 10.9 µM
inactive: [1] | [2] | [12] | [3] | [6] | [7] | [9] | [15] | [10] | [11]

CC/C=C\C/C=C\C/C=C\CCCCCCCC(=O)OC
active: [1] 27.7 µM | [2] 30.4 µM | [12] 68 µM | [3] 29.7 µM | [4] 7.69 µM | [6] 31.3 µM | [9] 125 µM | [17] 19.2 µM | [10] 16.2 µM | [11] 31.7 µM | [18] 32.7 µM

C=CCCCCCCCCC=O
active: [9] 105 µM
not listed: [5] | [7] | [12] | [13] | [14] | [15] | [16]
inactive: all other assays above

Oc1c(Cl)cc(Cl)c(Cl)c1Cl
inactive: [12] | [14] | [6] | [16] | [15]
active: [1] 32.5 µM | [2] 27.2 µM | [3] 28.3 µM | [4] 20 µM | [5] 27 µM | [10] 29.2 µM | [11] 30.7 µM

CCN1CN(CC)CN(CC)C1
not listed: [7] | [9] | [13] | [14] | [15] | [17]
inactive: all other assays above

CC(Cl)COP(=O)(OCC(C)Cl)OCC(C)Cl (stereo not drawn)
active: [6] 1.37 µM
not listed: [8] | [13] | [18] | [19]
inactive: all other assays above
